# Data as given in PubChem BioAssay (NCI).
# “And” between values parts separate entries of the source, which are not always exact repeats. Identical values can stand only once. About 83,000 compounds went through this panel and 20% of them were active in at least one assay; those are over-represented in the sample as a whole.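 Interpretation: 100, growth as untreated; towards 0, rising growth inhibition; 0, no net growth; 0 to -100, cell death. Compounds scoring below 10 were considered active.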 The source made the active and inactive calls.
# Tested on: MCF7 breast
# Test: NCI-60 one-dose screen, 48 h (100 = growth as untreated, 0 = no growth, -100 = all killed)
# Conditions: 10 µM unless noted
row,SMILES,growth
1,CO/C(N)=C(\C#N)N=Cc1ccc2ccccc2c1,8.6% [100 µM] (active) and 1.15% [100 µM] (active)
2,CCC(c1ccc(N(C)C)cc1)C1NC(=S)NC1=O (centres undefined),37.9% [100 µM] (inactive) and 10.5% [100 µM] (inactive)
3,COc1ccc(N=C(C)C(C)=Nc2ccc(OC)cc2)cc1,38.9% [100 µM] (inactive) and 11.1% [100 µM] (inactive)
4,COc1ccc(OC)c(N(CN2C(=O)CCC2C(=O)O)C(C)=O)c1 (centres undefined),86% [100 µM] (inactive) and 95.9% [100 µM] (inactive)
5,CCCCC1C(=O)N(c2ccc(S(=O)(=O)Nc3ccccn3)cc2)N(c2ccc(O)c(C(=O)O)c2)C1=O (centres undefined),121% [100 µM] (inactive) and 87.3% [100 µM] (inactive)
6,O=c1c2ccccc2nc(-c2ccccc2)n1/N=C/c1ccccc1[N+](=O)[O-],65.7% [100 µM] (inactive) and 73.8% [100 µM] (inactive)
7,CC(C)=CCc1cc(C2COc3cc4c(c(O)c3C2=O)C=CC(C)(C)O4)c(O)cc1O (centres undefined),-75.7% [100 µM] (active) and -83.3% [100 µM] (active)
8,CC(=Nc1ccncc1)C(C)=Nc1ccncc1,-47.5% [100 µM] (active) and -27.7% [100 µM] (active)
9,N#CC(=S)Nc1ccc(F)cc1,13.1% [100 µM] (inactive) and -70.2% [100 µM] (active)
10,COC(=O)C(C(=O)C(=O)Nc1c(C)cccc1C(C)(C)C)c1nc2ccc(Cl)cc2[nH]c1=O (centres undefined),69.9% [100 µM] (inactive) and 60.9% [100 µM] (inactive)
11,COc1cc([C@H]2OC[C@H]3[C@@H]2CO[C@@H]3c2cc(OC)c3c(c2)OCO3)cc(OC)c1OC,18.5% [100 µM] (inactive) and 2.61% [100 µM] (active)
12,C=CC(COC(=O)C(C)(C)OC(C)=O)c1ccc(OC(=O)C(C)C)c(OC)c1 (centres undefined),-68.4% [100 µM] (active) and -69% [100 µM] (active)
13,COC(=O)C(=O)C(C(=O)C(=O)Nc1ccc(Cl)c(Cl)c1)c1nc2ccc(C(=O)c3ccccc3)cc2[nH]c1=O (centres undefined),32.4% [100 µM] (inactive) and 5.18% [100 µM] (active)
14,CC(=O)C1=C(C)N2C(=NC3=C(CCc4ccccc43)C2c2ccc(Cl)cc2)S1 (centres undefined),24.9% [100 µM] (inactive) and 9.75% [100 µM] (active)
15,CC/C(Cl)=N\OC(=O)Nc1ccc(OC)cc1,-75.9% [100 µM] (active) and -79.9% [100 µM] (active)
16,N#C/C=C1\C=CC(O)C(O)C1OC1OC(CO)C(O)C(O)C1O (centres undefined),92.7% [100 µM] (inactive) and 74.4% [100 µM] (inactive)
17,COC(=O)C(C(=O)C(=O)NC1Nc2ccc(C)cc2S1)c1nc2ccc(Cl)cc2[nH]c1=O (centres undefined),79.7% [100 µM] (inactive) and 65.5% [100 µM] (inactive)
18,CCCCCCCCOC(=O)C12Oc3ccc(-c4ccc5c(c4O)C(O)=C4C(=O)CC(C)C(O)C4(C(=O)OCCCCCCCC)O5)c(O)c3C(O)=C1C(=O)CC(C)C2O (centres undefined),-22.3% [100 µM] (active) and -100% [100 µM] (active)
19,C=C1C(=O)OC2CC(C)C3(O)CCC(=O)C3(C)CC12 (centres undefined),13.7% [100 µM] (inactive) and 3.19% [100 µM] (active)
20,COc1cc2c3cc1Oc1c(OC)c(OC)cc4c1C(Cc1ccc(O)c(c1)-c1cc(ccc1OC)CC3N(C)CC2)N(C)CC4 (centres undefined),10.3% [100 µM] (inactive) and -92.9% [100 µM] (active)

row,SMILES,growth
1,N#CC1(C#N)C2CCCCC23OC(=N)C1(C#N)C(c1ccco1)O3 (centres undefined),-54% [100 µM] (active)
2,O=C(O)c1n[nH]nc1Cl,94.1% [100 µM] (inactive) and 80.7% [100 µM] (inactive)
3,COC(=O)/C(=N\NC(=S)NN)C(C(=O)OC)C(=O)C(=O)Nc1cccc(C(F)(F)F)c1 (centres undefined),63.8% [100 µM] (inactive) and 8.67% [100 µM] (active)
4,COc1ccc2nc(NC(=O)/C(C#N)=C/c3ccccc3)sc2c1,4.79% [100 µM] (active) and 1.62% [100 µM] (active)
5,C=C1C2CCC3C4(C)CCCC(C)(C(=O)O)C4CCC3(C2)C1OC(=O)/C(C)=C/C (centres undefined),1.75% [100 µM] (active) and 65.7% [100 µM] (inactive)
6,O=C1c2cccnc2-c2nccc3ccnc1c23,-90.9% [100 µM] (active) and -100% [100 µM] (active)
7,COc1cc([C@H]2OC[C@@H]3C(c4cc(OC)c5c(c4)OCO5)OC[C@H]23)cc(OC)c1OC (some centres undefined),67.2% [100 µM] (inactive) and 7.31% [100 µM] (active)
8,O=C1c2ccccc2-c2c1c1ccccc1c(=O)n2CCO,6.81% [100 µM] (active) and -32.3% [100 µM] (active)
9,CC1CC(=O)N(N(C)C)C2(C#N)C(=O)N=C(N)C12C#N (centres undefined),-67.7% [100 µM] (active) and -64.1% [100 µM] (active)
10,COC(=O)C1=CO[C@@H](OC2OC(CO)C(O)C(O)C2O)[C@H]2[C@@H](C)[C@@H](O)[C@@H](O)[C@@H]12 (some centres undefined),95.3% [100 µM] (inactive) and 91.8% [100 µM] (inactive)
11,COc1ccccc1-c1n[nH]c(-c2ccccc2O)n1,61.5% [100 µM] (inactive) and 21.6% [100 µM] (inactive)
12,CC1OC23CCCCC2C(C#N)(C#N)C1(C#N)C(=N)O3 (centres undefined),-34% [100 µM] (active)
13,NC(=S)Nc1[nH]c(=S)nc2c1SC1=N/C(=C\c3ccco3)C(=O)N12,20.2% [100 µM] (inactive) and 4.03% [100 µM] (active)
14,COC(=O)c1ccc(NC(=O)O/N=C(\Cl)C(C)C)cc1,-87.1% [100 µM] (active) and -100% [100 µM] (active)
15,O=C(CCc1ccc(O)c(O)c1)c1ccc(O)c(O)c1O,-69.8% [100 µM] (active) and -72.6% [100 µM] (active)
16,COc1ccc(-c2coc3c4c(ccc3c2=O)OCO4)cc1OC,53.7% [100 µM] (inactive) and 32.9% [100 µM] (inactive)
17,CCOC(=O)C(=O)C(CCC(=O)c1ccc2ccccc2c1O)C(=O)OCC (centres undefined),69.9% [100 µM] (inactive) and 81.3% [100 µM] (inactive)
18,O=C1C=CC=C/C1=C1\N=C(c2ccccc2OCC(=O)c2ccc(Br)cc2)SS1,77.7% [100 µM] (inactive) and 77% [100 µM] (inactive)
19,Cc1ccc2c(/C=C/c3ccc(N(C)C)cc3)ccc(C(C)C)cc1-2,57.7% [100 µM] (inactive) and 75.6% [100 µM] (inactive)
